# Test results as given in ChEMBL document CHEMBL1961873, “Compounds: GSK PKIS; Assays: Nanosyn kinase panel” (2012).
# Experiments:
# [1] = target: Calcium/calmodulin-dependent protein kinase type II subunit alpha (Homo sapiens) (UniProt Q9UQM7); conditions: at 1 µM;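 further: reported value is a mean percent inhibition of CAMK2A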
# [2] = target: Calcium/calmodulin-dependent protein kinase type II subunit delta (Homo sapiens) (UniProt Q13557); conditions: at 0.1 µM
# [3] = target: Calcium/calmodulin-dependent protein kinase type II subunit delta (Homo sapiens) (UniProt Q13557); conditions: at 1 µM
# [4] = target: T1, Calcium/calmodulin-dependent protein kinase type IV (Homo sapiens) (UniProt Q16566); conditions: at 0.1 µM
# T1 sequence (whole entry): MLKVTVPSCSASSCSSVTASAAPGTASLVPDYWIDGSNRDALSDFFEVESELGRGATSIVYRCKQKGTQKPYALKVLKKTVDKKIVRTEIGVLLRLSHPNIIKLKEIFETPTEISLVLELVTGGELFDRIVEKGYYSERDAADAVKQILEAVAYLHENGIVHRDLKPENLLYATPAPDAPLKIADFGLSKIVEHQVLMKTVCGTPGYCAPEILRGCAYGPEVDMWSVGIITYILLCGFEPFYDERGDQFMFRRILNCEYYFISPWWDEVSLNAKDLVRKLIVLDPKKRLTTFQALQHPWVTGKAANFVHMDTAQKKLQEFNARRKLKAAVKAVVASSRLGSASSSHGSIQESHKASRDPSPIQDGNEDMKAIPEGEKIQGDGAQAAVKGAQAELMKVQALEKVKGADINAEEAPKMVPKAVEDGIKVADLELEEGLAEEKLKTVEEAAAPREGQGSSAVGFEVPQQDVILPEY
# [5] = target: T1, Calcium/calmodulin-dependent protein kinase type IV (Homo sapiens); conditions: at 1 µM
# [6] = target: T2, Serine/threonine-protein kinase Chk1 (Homo sapiens) (UniProt O14757); conditions: at 0.1 µM
# T2 sequence (whole entry): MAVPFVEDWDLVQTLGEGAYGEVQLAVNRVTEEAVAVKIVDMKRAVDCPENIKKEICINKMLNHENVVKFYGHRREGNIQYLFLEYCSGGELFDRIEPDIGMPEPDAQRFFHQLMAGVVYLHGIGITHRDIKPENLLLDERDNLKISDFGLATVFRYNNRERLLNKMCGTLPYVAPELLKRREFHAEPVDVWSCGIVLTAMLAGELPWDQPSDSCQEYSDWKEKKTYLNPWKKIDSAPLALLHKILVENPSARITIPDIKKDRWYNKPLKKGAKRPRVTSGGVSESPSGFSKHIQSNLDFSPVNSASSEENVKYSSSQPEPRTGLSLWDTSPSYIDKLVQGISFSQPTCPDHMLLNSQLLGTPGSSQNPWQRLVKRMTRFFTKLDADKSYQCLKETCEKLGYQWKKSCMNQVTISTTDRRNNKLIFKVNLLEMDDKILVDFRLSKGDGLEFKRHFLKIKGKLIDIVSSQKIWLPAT
# [7] = target: T2, Serine/threonine-protein kinase Chk1 (Homo sapiens); conditions: at 1 µM
# [8] = target: Serine/threonine-protein kinase Chk2 (Homo sapiens) (UniProt O96017); conditions: at 0.1 µM
# [9] = target: Serine/threonine-protein kinase Chk2 (Homo sapiens) (UniProt O96017); conditions: at 1 µM
# [10] = target: Death-associated protein kinase 1 (Homo sapiens) (UniProt P53355); conditions: at 0.1 µM;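 further: reported figure is the mean inhibition of DAPK1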
# Sequence of Death-associated protein kinase 1 (Homo sapiens) (P53355 whole entry, looked up): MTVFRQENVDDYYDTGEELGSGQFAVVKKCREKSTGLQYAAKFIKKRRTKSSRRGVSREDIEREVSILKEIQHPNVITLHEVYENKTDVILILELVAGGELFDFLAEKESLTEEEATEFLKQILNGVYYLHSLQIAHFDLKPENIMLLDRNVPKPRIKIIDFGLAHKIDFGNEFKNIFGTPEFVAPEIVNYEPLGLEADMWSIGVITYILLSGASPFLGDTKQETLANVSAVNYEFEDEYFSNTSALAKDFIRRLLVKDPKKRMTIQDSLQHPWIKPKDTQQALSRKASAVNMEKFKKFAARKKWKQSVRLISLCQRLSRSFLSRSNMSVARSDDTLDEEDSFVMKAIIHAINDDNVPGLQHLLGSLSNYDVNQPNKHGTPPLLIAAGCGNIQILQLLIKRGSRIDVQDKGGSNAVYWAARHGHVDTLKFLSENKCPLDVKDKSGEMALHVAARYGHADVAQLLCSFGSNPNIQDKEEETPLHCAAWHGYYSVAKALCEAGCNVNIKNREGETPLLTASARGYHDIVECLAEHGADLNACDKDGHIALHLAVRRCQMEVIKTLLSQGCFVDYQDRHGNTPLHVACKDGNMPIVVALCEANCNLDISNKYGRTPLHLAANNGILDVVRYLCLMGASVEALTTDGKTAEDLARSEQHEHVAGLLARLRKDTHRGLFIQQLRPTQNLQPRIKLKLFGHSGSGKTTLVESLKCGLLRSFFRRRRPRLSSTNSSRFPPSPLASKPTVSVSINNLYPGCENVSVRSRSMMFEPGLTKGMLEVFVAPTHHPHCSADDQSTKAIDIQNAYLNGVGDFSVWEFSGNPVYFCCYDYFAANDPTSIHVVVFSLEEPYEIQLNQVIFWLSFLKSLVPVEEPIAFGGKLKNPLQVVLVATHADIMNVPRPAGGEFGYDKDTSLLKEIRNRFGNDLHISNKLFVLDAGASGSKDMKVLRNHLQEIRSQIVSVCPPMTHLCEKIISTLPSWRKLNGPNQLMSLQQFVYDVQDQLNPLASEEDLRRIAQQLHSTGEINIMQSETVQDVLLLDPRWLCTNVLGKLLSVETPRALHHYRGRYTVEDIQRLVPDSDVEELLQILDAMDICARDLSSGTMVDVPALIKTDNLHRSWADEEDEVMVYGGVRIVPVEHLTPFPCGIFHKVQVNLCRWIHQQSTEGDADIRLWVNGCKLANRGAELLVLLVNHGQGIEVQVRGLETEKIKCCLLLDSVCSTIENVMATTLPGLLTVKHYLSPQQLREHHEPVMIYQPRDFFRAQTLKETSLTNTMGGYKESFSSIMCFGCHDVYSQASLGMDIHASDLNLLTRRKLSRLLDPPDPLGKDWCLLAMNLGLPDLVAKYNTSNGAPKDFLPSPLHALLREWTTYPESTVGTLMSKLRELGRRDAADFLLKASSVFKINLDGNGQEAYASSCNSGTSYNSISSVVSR
# Sequence of Calcium/calmodulin-dependent protein kinase type II subunit alpha (Homo sapiens) (Q9UQM7 whole entry): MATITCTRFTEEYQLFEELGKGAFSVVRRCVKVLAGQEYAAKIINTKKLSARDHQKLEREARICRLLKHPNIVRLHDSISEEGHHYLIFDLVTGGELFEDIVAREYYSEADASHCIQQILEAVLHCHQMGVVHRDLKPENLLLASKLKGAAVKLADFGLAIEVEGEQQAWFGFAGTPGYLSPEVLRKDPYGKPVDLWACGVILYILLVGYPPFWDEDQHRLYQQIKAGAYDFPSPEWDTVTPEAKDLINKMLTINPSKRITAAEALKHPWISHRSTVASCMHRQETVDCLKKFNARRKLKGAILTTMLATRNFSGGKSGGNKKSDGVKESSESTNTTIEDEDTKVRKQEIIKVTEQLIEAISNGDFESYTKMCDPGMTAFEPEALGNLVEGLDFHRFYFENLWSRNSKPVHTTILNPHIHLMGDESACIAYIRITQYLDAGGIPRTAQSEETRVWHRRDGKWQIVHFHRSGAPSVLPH
# Sequence of Calcium/calmodulin-dependent protein kinase type II subunit delta (Homo sapiens) (Q13557 whole entry): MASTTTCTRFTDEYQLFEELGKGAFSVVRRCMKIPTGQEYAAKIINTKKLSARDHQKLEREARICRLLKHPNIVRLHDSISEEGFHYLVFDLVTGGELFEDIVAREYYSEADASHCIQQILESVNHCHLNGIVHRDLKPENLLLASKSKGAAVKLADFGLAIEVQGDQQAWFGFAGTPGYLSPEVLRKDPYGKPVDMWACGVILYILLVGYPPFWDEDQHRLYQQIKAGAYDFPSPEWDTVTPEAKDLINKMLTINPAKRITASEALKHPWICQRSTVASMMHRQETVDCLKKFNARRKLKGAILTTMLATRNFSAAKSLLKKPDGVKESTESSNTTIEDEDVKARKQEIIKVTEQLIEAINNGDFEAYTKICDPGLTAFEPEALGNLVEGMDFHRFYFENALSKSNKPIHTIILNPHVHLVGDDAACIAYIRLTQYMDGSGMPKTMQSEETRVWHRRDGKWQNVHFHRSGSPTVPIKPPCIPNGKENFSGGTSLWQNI
# Sequence of Serine/threonine-protein kinase Chk2 (Homo sapiens) (O96017 whole entry): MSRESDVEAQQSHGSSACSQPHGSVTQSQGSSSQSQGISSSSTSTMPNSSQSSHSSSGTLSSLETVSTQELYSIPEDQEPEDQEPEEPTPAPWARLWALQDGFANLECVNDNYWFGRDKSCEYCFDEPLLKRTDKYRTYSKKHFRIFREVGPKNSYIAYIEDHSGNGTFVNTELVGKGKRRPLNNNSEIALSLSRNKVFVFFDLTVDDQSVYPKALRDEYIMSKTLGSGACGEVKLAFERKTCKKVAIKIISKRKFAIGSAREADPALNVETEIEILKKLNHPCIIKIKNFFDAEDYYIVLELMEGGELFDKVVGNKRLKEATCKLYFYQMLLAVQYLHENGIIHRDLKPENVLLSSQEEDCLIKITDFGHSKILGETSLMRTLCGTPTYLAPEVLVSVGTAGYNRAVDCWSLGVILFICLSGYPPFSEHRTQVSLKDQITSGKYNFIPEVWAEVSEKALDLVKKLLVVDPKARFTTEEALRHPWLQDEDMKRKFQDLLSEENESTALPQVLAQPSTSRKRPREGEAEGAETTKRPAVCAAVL
SMILES,inhibition [1],inhibition [2],inhibition [3],inhibition [4],inhibition [5],inhibition [6],inhibition [7],inhibition [8],inhibition [9],inhibition [10]
CN1CCC(C(=O)Nc2n[nH]c3nnc(-c4ccccc4)cc23)CC1,3.81%,3.23%,3.34%,-0.65%,-2.3%,-2.79%,-0.12%,-1.11%,3.84%,-2.19%
COc1ccc(-c2nn3ncccc3c2-c2ccnc(Nc3ccc(Cl)c(C(F)(F)F)c3)n2)cc1,0.35%,0.24%,-0.01%,-1.57%,-4.24%,-0.59%,-3.23%,1.35%,2.73%,1.96%
Nc1nc(-c2ccc3c(c2)C(=Cc2cc(Br)c(O)c(Br)c2)C(=O)N3)cs1,-3.05%,-2.31%,-1.31%,-0.65%,-2.75%,3.04%,1.34%,-2.92%,0.55%,0.32%
Cc1cccc(-c2n[nH]cc2-c2ccc3ncccc3n2)n1,-0.05%,0.08%,2.08%,1.14%,2.81%,2.24%,1.66%,-0.67%,-0.16%,0.65%
CS(=O)(=O)CCNCc1ccc(-c2ccc3ncnc(Nc4ccc(OCc5ccccc5)c(Cl)c4)c3c2)o1,-1.87%,-1.29%,1.59%,0.2%,1.37%,-6.61%,-6.9%,-6.13%,-4.43%,-9.06%
N#Cc1c(NC(=O)c2cccc3ccccc23)sc2c1CCCC2,1.93%,2.34%,4.57%,2.05%,1.58%,7.17%,10.4%,6.18%,6.56%,8.89%
NS(=O)(=O)c1ccc(N/N=C2\C(=O)Nc3ccc(C(=O)NCCc4c[nH]cn4)cc32)cc1,10.6%,8.76%,32.5%,0.01%,0.46%,4.59%,17.2%,4.59%,18.3%,4.26%
CS(=O)(=O)CCN(CC#N)Cc1ccc(-c2ccc3ncnc(Nc4ccc(OCc5cccc(F)c5)c(Cl)c4)c3c2)o1,-2.02%,1.25%,2.48%,-2.98%,-0.45%,0.28%,2.55%,0.67%,1.7%,-0.47%
O=C1NC(=O)C(c2ccc(Cl)cc2)=C1Nc1ccc(Cl)c(C(=O)O)c1,-3.46%,-2.31%,1.44%,0.68%,0.51%,-0.04%,-1.22%,-2%,-1.93%,-1.53%
Nc1nc(-c2ccccn2)c(-c2ccc3ncccc3n2)s1,2.01%,0.62%,2.75%,-0.73%,-1.69%,4.2%,6.33%,2.16%,4.44%,4.05%
CCn1c(-c2nonc2N)nc2cnc(Oc3cccc(NC(=O)c4ccc(OCCN5CCOCC5)cc4)c3)cc21,2.17%,1.77%,4%,2.08%,2.49%,-8.33%,4.37%,3.15%,13.3%,-1.49%
COc1cc2c(cc1Nc1nc(N3CCc4ccccc43)c3cc[nH]c3n1)N(C(=O)CN(C)C)CC2,4.08%,3.43%,2.99%,2.17%,3.69%,0.15%,3.74%,1.34%,7.08%,2.95%
CS(=O)(=O)CCNCc1ccc(-c2ccc3ncnc(Nc4ccc(OCc5cccc(F)c5)c(C(F)(F)F)c4)c3c2)o1,3.37%,3.17%,2.68%,0.52%,-0.06%,8.99%,11.5%,6.84%,7.75%,11.7%
CCCN1CCC(Oc2cc(Nc3nc(Nc4cccc(F)c4C(N)=O)c4cc[nH]c4n3)c(OC)cc2Cl)CC1,4.06%,3.15%,16.5%,9.59%,31.1%,1.9%,3.67%,1.65%,33.6%,0.88%
COc1cc(C=NNc2ncnc3c2cnn3-c2ccccc2)ccc1O,5.31%,3.65%,12.4%,-0.28%,-1.35%,-2.23%,-2.87%,-3.59%,-0.98%,-5.64%
CCn1c(-c2nonc2N)nc2c(C#CC(C)(C)O)nc(OC[C@@H](N)c3ccccc3)cc21,0.34%,-0.01%,1.5%,2.61%,3.39%,-5.33%,7.52%,-5.8%,1.05%,-8.66%
Cc1cc(O)cc(C)c1/C=C/c1cncc(-c2nn[nH]n2)c1,3.79%,4.52%,4.7%,-0.07%,-1.05%,-7.2%,2.19%,3.38%,5.57%,3.16%

SMILES,inhibition [1],inhibition [2],inhibition [3],inhibition [4],inhibition [5],inhibition [6],inhibition [7],inhibition [8],inhibition [9],inhibition [10]
CS(=O)(=O)CCNCc1nc(-c2ccc3ncnc(Nc4ccc(F)c(Cl)c4)c3c2)cs1,3.45%,1.76%,3.83%,-0.31%,0.31%,2.71%,3.9%,-0.4%,1.15%,4.88%
COC(=O)Nc1nc2cc(Oc3ccc(NC(=O)Nc4cccc(C(=O)O)c4)cc3)ccc2[nH]1,3.09%,1.92%,1.91%,-1.16%,-2.08%,-3.62%,-0.43%,0.25%,6.26%,1.22%
CN(C)c1cc2c(Nc3ccc4nc(Cc5ccccc5)[nH]c4c3)ncnc2cn1,4.09%,4.46%,4.05%,1.47%,-2.01%,7.31%,6.99%,2.75%,9.92%,5.94%
Cc1nnc(-c2ccc(C)c(-c3ccc(C(=O)Nc4cccc(C#N)c4)cc3)c2)o1,1.16%,1.1%,1.51%,-1.55%,-0.84%,0.73%,0.92%,1.03%,4.05%,3.42%
c1cnn2ncc(-c3ccnc(Nc4ccc5c(c4)OCCO5)n3)c2c1,15.3%,7.61%,35.7%,0.39%,1.89%,0.16%,6.81%,2.96%,9.21%,3.38%
COc1cc2ncn(-c3cc(O[C@@H](C)c4ccccc4Cl)c(C(N)=O)s3)c2cc1OC,-1%,2.63%,5.01%,-1.47%,-3.56%,9.31%,11.3%,8.19%,11.6%,13.5%
CCn1c(-c2nonc2N)nc2cncc(C(=O)N3CC[C@H](N)C3)c21,3.64%,4.1%,4.33%,1.7%,-0.55%,4.56%,6.37%,1.1%,1.86%,5.74%
COc1ccc2cc(-c3c(-c4ccncc4)nc(-c4ccc([S+](C)[O-])cc4)n3C)ccc2c1 (stereo not given),3.37%,2.81%,3.06%,0.45%,1.25%,3.28%,4.03%,2.27%,2.52%,3.27%
Cc1ccc(C(=O)NC2CCCCC2)cc1-c1ccc(C(=O)NCC2CC2)cc1,4.57%,4.88%,2.35%,3.22%,3.67%,6.06%,5.14%,1.33%,1.29%,3.76%
COc1cc2ncn(-c3cc(OCc4ccccc4Cl)c(C(N)=O)s3)c2cc1OC,-0.06%,0.36%,2.88%,0.78%,0.41%,-4.54%,-4.25%,-4.95%,-0.53%,-8.75%
COc1cccc(-n2ncc3c(N/N=C/c4cccc(F)c4)ncnc32)c1,2.7%,2.52%,16.1%,0.94%,1.12%,1.95%,3.28%,1.45%,1.6%,-0.52%
[O-][S+]1CCN(Cc2ccc(-c3ccc4ncnc(Nc5ccc(OCc6ccccc6)c(F)c5)c4c3)o2)CC1,2.39%,2.36%,2.19%,0.91%,0.5%,0.15%,3.65%,2.23%,7.61%,2.43%
O=C1NC(=O)C(c2cccc(Cl)c2)=C1Nc1ccc(O)c(Cl)c1,6.43%,3.12%,12%,1.98%,4.94%,1.7%,4.63%,0.16%,2.07%,1.29%
CCn1c(-c2nonc2N)nc2cncc(C(=O)N3CCNCC3)c21,4.17%,4.29%,6.57%,-0.66%,1.55%,6.55%,13.8%,2.96%,5.6%,8.7%
O=C1NC(=O)C(N2CCc3ccccc32)=C1c1ccc(Cl)cc1,2.12%,4.21%,5.17%,0.68%,0.58%,9.38%,12.7%,8.35%,8.52%,11.1%
NC(=O)c1cccc(Nc2nccc(Nc3cccc4[nH]ncc34)n2)c1,-1.01%,-1.68%,3.58%,1.19%,2.27%,1.94%,44.1%,-2.95%,9.48%,0.17%
